9 compounds from PubChem BioAssay (NCI) can be followed below.

Assay [1] is described as follows: NCI Yeast Anticancer Drug Screen. Data for the rad50 strain (AID 155).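 Also: 0% = growth of vehicle-only cultures of the same strain.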 As to conditions: S. cerevisiae rad50 strain growth inhibition, hits give high values. An outline of the steps: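 Relative growth inhibition (compound vs vehicle) was measured in yeast with a defined repair-gene alteration.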
A short description of assay [2]: NCI Yeast Anticancer Drug Screen. Data for the mec2-1 strain (AID 157). As to conditions: S. cerevisiae mec2-1 strain, hits give high values. The procedure, abridged:
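Vehicle-treated cultures served as reference for growth inhibition of compound-exposed mec2-1 yeast.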

Assay [3] is described as follows: NCI Yeast Anticancer Drug Screen. Data for the sgs1 mgt1 strain (AID 161).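 Also: 0% = growth of cultures given vehicle only.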 As to conditions: S. cerevisiae sgs1 mgt1 strain, hits give high values. An outline of the steps:
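Test agents were incubated with a DNA-repair-mutant yeast strain. Growth was then read and compared against vehicle-treated controls.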

A short description of assay [4]: NCI Yeast Anticancer Drug Screen. Data for the cln2 rad14 strain (AID 165).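 Also: 0% = growth equal to vehicle treated cultures.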 As to conditions: S. cerevisiae cln2 rad14 strain, hits give high values. The procedure, abridged:
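Each compound was tested on cln2 rad14 yeast. Inhibition of growth was calculated against vehicle-exposed controls.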

Assay [5] is described as follows: NCI Yeast Anticancer Drug Screen. Data for the bub3 strain (AID 167). As to conditions: S. cerevisiae bub3 mutant strain, hits give high values. The procedure, abridged: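 Screening used yeast with an engineered genetic alteration affecting cell cycle control. Compound-exposed cultures were compared with vehicle cultures, and reduced growth was taken as inhibition.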

Assay [6] in a line: NCI Yeast Anticancer Drug Screen. Data for the mlh1 rad18 strain (AID 175). As to conditions: S. cerevisiae mlh1 rad18 strain growth inhibition, hits give high values. An outline of the steps:
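Vehicle-treated cultures served as the reference for growth inhibition in a yeast strain carrying DNA damage repair alterations exposed to each compound.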

The mark [7] stands for this setting: at 5.0 µM (retest, dose inferred, filed as 0.5).
[8] abbreviates: at 50.0 µM (retest, dose inferred, filed as 5.0).

About 79,000 compounds went through this panel and 15% of them were active in at least one assay; those are over-represented in the sample as a whole. Calls of active or inactive are those of the source. Rule as the data show it: active = growth inhibition above about 70%; inactive = the rest.

As for `CC(=O)OC1C2(CC3N4C(=O)C5(CO)SSC4(CC31O)C(=O)N5C)OC(C)C(C)(C)C2=O` (configuration not stated), the growth inhibition in assay [1] (setting [7]) was 67% (inactive); in assay [1] (setting [8]), 99% (active); in assay [1] (at 50.0 µM), 90.2% (active); in assay [2] (setting [7]), 80% (active); in assay [2] (setting [8]) it was 100% (active); in assay [2] (at 50.0 µM) it was 93.2% (active). Moreover, the growth inhibition in assay [3] (setting [7]) was 68% (inactive); in assay [3] (setting [8]), 97% (active); in assay [3] (at 50.0 µM), 92.8% (active); in assay [4] (setting [7]), 64% (inactive); in assay [4] (setting [8]) it was 99% (active); in assay [4] (at 50.0 µM) it was 88.6% (active). Further, the growth inhibition in assay [5] (setting [7]) is 71% (active); in assay [5] (setting [8]) it was 99% (active); in assay [5] (at 50.0 µM), 91.5% (active); in assay [6] (setting [7]) it was 83% (active); in assay [6] (setting [8]) it was 99% (active); in assay [6] (at 50.0 µM) it was 91.2% (active).
`O=C(O)c1ccc(NP(=O)(O)Oc2ccccc2)cc1` (tested in a mixture with another compound): the growth inhibition in assay [1] (setting [7]) was 0% (inactive); in assay [1] (setting [8]) it was 8% (inactive); in assay [1] (at 50.0 µM) it was -2.15% (inactive); in assay [2] (setting [7]), -1% (inactive); in assay [2] (setting [8]), 3% (inactive); in assay [2] (at 50.0 µM), 3.45% (inactive). Further, the growth inhibition in assay [3] (setting [7]) was -20% (inactive); in assay [3] (setting [8]), -8% (inactive); in assay [3] (at 50.0 µM) it was 29.9% (inactive); in assay [4] (setting [7]), -4% (inactive); in assay [4] (setting [8]), -6% (inactive); in assay [4] (at 50.0 µM) it was -24.8% (inactive). Further, the growth inhibition in assay [5] (setting [7]) is -1% (inactive); in assay [5] (setting [8]) it was -1% (inactive); in assay [5] (at 50.0 µM) it was -7.8% (inactive); in assay [6] (setting [7]), 11% (inactive); in assay [6] (setting [8]), 16% (inactive); in assay [6] (at 50.0 µM), 15.2% (inactive).
Regarding `CC1(C)N([O-])[N+](=O)C1(C)Br` (configuration not stated), the growth inhibition in assay [1] (setting [7]) was 23% (inactive); in assay [1] (setting [8]), 15% (inactive); in assay [1] (at 50.0 µM) it was -2.45% (inactive); in assay [2] (setting [7]), 19% (inactive); in assay [2] (setting [8]) it was 13% (inactive); in assay [2] (at 50.0 µM), -10.3% (inactive). Further, the growth inhibition in assay [3] (setting [7]) is 21% (inactive); in assay [3] (setting [8]) it was 24% (inactive); in assay [3] (at 50.0 µM), -20.2% (inactive); in assay [4] (setting [7]) it was 12% (inactive); in assay [4] (setting [8]), 24% (inactive); in assay [4] (at 50.0 µM) it was 19.5% (inactive). The growth inhibition in assay [5] (setting [7]) is 19% (inactive); in assay [5] (setting [8]) it was 20% (inactive); in assay [5] (at 50.0 µM), 5.55% (inactive); in assay [6] (setting [7]) it was 20% (inactive); in assay [6] (setting [8]), 15% (inactive); in assay [6] (at 50.0 µM), 11.4% (inactive).
`c1ccc([Te][Te]c2ccccc2)cc1`: the growth inhibition is 62% (inactive) in assay [1] (setting [7]); 90% (active) in assay [1] (setting [8]); 17.6% (inactive) in assay [1] (at 50.0 µM); 22% (inactive) in assay [2] (setting [7]); 68% (inactive) in assay [2] (setting [8]); 36.2% (inactive) in assay [2] (at 50.0 µM). The growth inhibition in assay [3] (setting [7]) is 40% (inactive); in assay [3] (setting [8]), 79% (active); in assay [3] (at 50.0 µM), 75% (active); in assay [4] (setting [7]) it was 49% (inactive); in assay [4] (setting [8]) it was 63% (inactive); in assay [4] (at 50.0 µM), 71.2% (active). Moreover, the growth inhibition is 52% (inactive) in assay [5] (setting [7]); 68% (inactive) in assay [5] (setting [8]); 41.5% (inactive) in assay [5] (at 50.0 µM); 56% (inactive) in assay [6] (setting [7]); 88% (active) in assay [6] (setting [8]); 86% (active) in assay [6] (at 50.0 µM).
`O=C1C=CC(=O)N1c1cccc2ccccc12` (tested in a mixture with another compound): the growth inhibition in assay [1] (setting [7]) is -1% (inactive); in assay [1] (setting [8]), 1% (inactive); in assay [1] (at 50.0 µM), 10.3% (inactive); in assay [2] (setting [7]), -39% (inactive); in assay [2] (setting [8]), -1% (inactive); in assay [2] (at 50.0 µM), 2.7% (inactive). The growth inhibition in assay [3] (setting [7]) was 0% (inactive); in assay [3] (setting [8]) it was 2% (inactive); in assay [3] (at 50.0 µM), 9.1% (inactive); in assay [4] (setting [7]), -1% (inactive); in assay [4] (setting [8]), 3% (inactive); in assay [4] (at 50.0 µM), 15.8% (inactive). The growth inhibition in assay [5] (setting [7]) is -8% (inactive); in assay [5] (setting [8]), -5% (inactive); in assay [5] (at 50.0 µM), 61% (inactive); in assay [6] (setting [7]), -1% (inactive); in assay [6] (setting [8]) it was -1% (inactive); in assay [6] (at 50.0 µM), 12.2% (inactive).
Consider `COc1cc[c]([Sb]([Br])([CH]=C(C)C)([CH]=C(C)C)[CH]=C(C)C)cc1`, for which the growth inhibition in assay [1] (setting [7]) was -1% (inactive); in assay [1] (setting [8]), 67% (inactive); in assay [1] (at 50.0 µM) it was 80.8% (active); in assay [2] (setting [7]) it was -5% (inactive); in assay [2] (setting [8]) it was 85% (active); in assay [2] (at 50.0 µM) it was 76.5% (active). Moreover, the growth inhibition in assay [3] (setting [7]) was -1% (inactive); in assay [3] (setting [8]), 62% (inactive); in assay [3] (at 50.0 µM), 35% (inactive); in assay [4] (setting [7]) it was -12% (inactive); in assay [4] (setting [8]) it was 54% (inactive); in assay [4] (at 50.0 µM), 49.2% (inactive). The growth inhibition in assay [5] (setting [7]) is -9% (inactive); in assay [5] (setting [8]), 72% (active); in assay [5] (at 50.0 µM), 80.3% (active); in assay [6] (setting [7]), -6% (inactive); in assay [6] (setting [8]) it was 73% (active); in assay [6] (at 50.0 µM), 72.8% (active).
As to `O=S(=O)(O)O.[Pt].c1ccc([PH+](c2ccccc2)c2ccccc2)cc1.c1ccc([PH+](c2ccccc2)c2ccccc2)cc1.c1ccc([PH+](c2ccccc2)c2ccccc2)cc1`, the growth inhibition is 23% (inactive) in assay [1] (setting [7]); 95% (active) in assay [1] (setting [8]); 93.8% (active) in assay [1] (at 50.0 µM); 13% (inactive) in assay [2] (setting [7]); 94% (active) in assay [2] (setting [8]); 98.1% (active) in assay [2] (at 50.0 µM). The growth inhibition in assay [3] (setting [7]) is 9% (inactive); in assay [3] (setting [8]) it was 94% (active); in assay [3] (at 50.0 µM), 94.3% (active); in assay [4] (setting [7]), 8% (inactive); in assay [4] (setting [8]), 97% (active); in assay [4] (at 50.0 µM) it was 97.8% (active). The growth inhibition was -7% (inactive) in assay [5] (setting [7]); 92% (active) in assay [5] (setting [8]); 96.7% (active) in assay [5] (at 50.0 µM); 39% (inactive) in assay [6] (setting [7]); 95% (active) in assay [6] (setting [8]); 95.2% (active) in assay [6] (at 50.0 µM).
As to `FC(F)(F)C1(C(F)(F)F)O[Te]2(OC1(C(F)(F)F)C(F)(F)F)OC(C(F)(F)F)(C(F)(F)F)C(C(F)(F)F)(C(F)(F)F)O2`, the growth inhibition in assay [1] (setting [7]) is 10% (inactive); in assay [1] (setting [8]), 79% (active); in assay [1] (at 50.0 µM), 63.7% (inactive); in assay [2] (setting [7]) it was 10% (inactive); in assay [2] (setting [8]), 89% (active); in assay [2] (at 50.0 µM) it was 96.3% (active). The growth inhibition was 23% (inactive) in assay [3] (setting [7]); 86% (active) in assay [3] (setting [8]); 95.5% (active) in assay [3] (at 50.0 µM); 14% (inactive) in assay [4] (setting [7]); 84% (active) in assay [4] (setting [8]); 90.2% (active) in assay [4] (at 50.0 µM). In addition, the growth inhibition was 20% (inactive) in assay [5] (setting [7]); 96% (active) in assay [5] (setting [8]); 89.2% (active) in assay [5] (at 50.0 µM); 11% (inactive) in assay [6] (setting [7]); 91% (active) in assay [6] (setting [8]); 92% (active) in assay [6] (at 50.0 µM).
`CN1c2cccc[c]2[Sn]([CH3])([CH3])[c]2ccccc21`: the growth inhibition in assay [1] (setting [7]) is 98% (active); in assay [1] (setting [8]), 99% (active); in assay [1] (at 50.0 µM), 99.4% (active); in assay [2] (setting [7]), 99% (active); in assay [2] (setting [8]), 99% (active); in assay [2] (at 50.0 µM), 99.2% (active). For the same compound, the growth inhibition in assay [3] (setting [7]) was 97% (active); in assay [3] (setting [8]), 99% (active); in assay [3] (at 50.0 µM), 99.5% (active); in assay [4] (setting [7]) it was 77% (active); in assay [4] (setting [8]) it was 100% (active); in assay [4] (at 50.0 µM), 94% (active). For the same compound, the growth inhibition was 7% (inactive) in assay [5] (setting [7]); 99% (active) in assay [5] (setting [8]); 99.2% (active) in assay [5] (at 50.0 µM); 98% (active) in assay [6] (setting [7]); 99% (active) in assay [6] (setting [8]); 99.3% (active) in assay [6] (at 50.0 µM).
